The record followed here is PubChem BioAssay AID2018 (Sanford-Burnham Center for Chemical Genomics, 2009).

The whole screen tested about 1,200 compounds, of which about 600 (50%) were called active. No stated cut-off is given here; in the data, active means inhibition above about 42%; inactive means the rest. So high a share suggests a set chosen from earlier hits. The list shows a part of the results. Potency and affinity values are given separately.

For the test, the target named is SUMO-conjugating enzyme UBC9 (Homo sapiens) (UniProt P63279). Put plainly: SUMOylation inhibitor hit validation, confirmation, SUMOylation inhibitor project, biochemical, AlphaScreen (AID 2018). The settings on record: AlphaScreen in vitro SUMOylation assay; at 35 µM; stronger effect = higher value. (Bead proximity is the source of the signal in Alpha formats.)
Sequence of SUMO-conjugating enzyme UBC9 (Homo sapiens) (P63279 whole entry, looked up): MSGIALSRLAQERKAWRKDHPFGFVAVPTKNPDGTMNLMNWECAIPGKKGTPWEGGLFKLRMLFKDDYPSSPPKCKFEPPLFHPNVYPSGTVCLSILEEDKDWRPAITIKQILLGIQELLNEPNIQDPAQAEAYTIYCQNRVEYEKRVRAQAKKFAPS
Take `S=C(Nc1cccc(Cl)c1)Nc1ccc2cn[nH]c2c1`: the inhibition is 7.2% (inactive).
The figure for `COCCN(CCOC)c1nc(N)c2c(N)nc3c(c2c1C#N)CC(=O)N3Cc1ccc(Cl)cc1` is 11.2% (inactive); for `N#CCCN(Cc1cccnc1)C(=S)NC1CC2C=CC1C2` (configuration not stated) it is -4.1% (inactive); for `Cc1cc(C)cc(NC(=S)Nc2cccc3ccccc23)c1` it is 4% (inactive).
The figure for `COCCNC(=O)Nc1ccc2nc(-c3ccco3)c(-c3ccco3)nc2c1` is 102% (active); for `Cc1[nH][nH]c(=O)c1C(c1ccc(-c2cccc(Cl)c2)o1)c1c(C)[nH][nH]c1=O` it is 101% (active); for `Nc1c(C(=O)Nc2ccccc2)sc2nc(-c3ccco3)ccc12` it is -10.2% (inactive).
The same measure for `COc1ccc(OC)c(/C=N/NC(=O)CCc2ccc(O)c(O)c2)c1`: 18.5% (inactive); for `C=CCn1c(NC(=O)c2ccc(Br)o2)c(S(=O)(=O)c2ccccc2)c2nc3ccccc3nc21`: 65.4% (active); for `Cn1c(=O)cc(C(=O)N/N=C/c2ccc(Cl)cc2)[nH]c1=O`: -20.2% (inactive).
`S=C(Nc1ccc2nsnc2c1)N1CCCCCC1`: the inhibition is 28.1% (inactive).
`O=C(O)CN1C(=O)/C(=C\c2cc([N+](=O)[O-])ccc2OCc2ccccc2Cl)SC1=S`: the inhibition is 63% (active).
The same measure for `O=C(/C=C/c1ccco1)NC(=S)NNC(=O)c1ccco1`: -483% (inactive); for `CC(=O)OCCNc1cc(SCc2ccco2)c2nonc2c1[N+](=O)[O-]`: 87.5% (active).
The figure for `O=C(NC(=S)Nc1cccc2c(O)cccc12)c1ccco1` is 41.6% (inactive); for `Cc1cc(C)c(S(=O)(=O)/N=C2/C=C(SCC(=O)O)C(=O)c3ccccc32)cc1C` it is 95.8% (active); for `Cc1nn(CC(=O)Nc2ccc(C(=O)N(C)C)cc2)c(=O)c2ccccc12` it is -3.7% (inactive).
The same measure for `Cc1c2c(=O)n(-c3nc4ccccc4s3)nc-2cc(O)n1Cc1ccccc1`: 20.5% (inactive); for `CC(=O)C1C(=O)C=C(c2ccco2)CC1c1ccccc1` (configuration not stated): -5.3% (inactive).
In the case of `C/C(=C\C(=S)Nc1ccccc1)Nc1cccc2ccccc12`, the inhibition is 29.8% (inactive).
The same measure for `CN(C(=S)Nc1cccnc1)c1ccc(O)cc1`: 19.3% (inactive); for `CN(Cc1ccco1)C(=O)c1cc2c(s1)-c1ccc(Cl)cc1S(=O)(=O)C2`: 11.3% (inactive).
The figure for `O=C(CC1Nc2cccc3cccc(c23)NC1=O)Nc1ccccc1` (configuration not stated) is 30.7% (inactive); for `Cn1c(NNC(=O)c2c(F)cccc2F)cc(=O)n(C)c1=O` it is 42.1% (active); for `COc1cc([N+](=O)[O-])cc(/C=N/NC(=O)C(C)Nc2cccc3ccccc23)c1O` (configuration not stated) it is -212% (inactive).
The figure for `CN(C)c1ccc(C(=O)/C=C/c2ccco2)cc1` is 10.9% (inactive).
In the case of `CCN(CC)C(=O)c1sc2nc(-c3ccncc3)[nH]c(=O)c2c1C`, the inhibition is 0.7% (inactive).
The figure for `O=C(Nc1cccc2cccc(NC(=O)c3ccco3)c12)c1ccco1` is 36.3% (inactive).
The figure for `COc1ccc2c(C)c(C(=O)NCC(C)O)oc2c1OC` (configuration not stated) is 6.4% (inactive); for `O=C(Nc1ccc(N2CCOCC2)c2nonc12)C1CCCC1` it is 24% (inactive).
The same measure for `COCCNC(=O)c1c(N)n(CCC2=CCCCC2)c2nc3ccccc3nc12`: 4.1% (inactive).
Take `CCCS(=O)(=O)c1c(S(=O)(=O)CCC)c2c(N)cccn2c1C(=O)c1ccc(Br)cc1`: the inhibition is 23.1% (inactive).
On to `Cc1ccc(S(=O)(=O)N2CCCCC2)cc1NC(=O)COC(=O)c1c(F)cccc1F`, for which the inhibition was -6.2% (inactive).
The figure for `CC(C)c1onc(C(=O)N2CCC(C(N)=O)CC2)c1[N+](=O)[O-]` is -13.8% (inactive).
The figure for `CCOC(=O)N1CCc2c(sc3c2c(=O)n(Cc2ccccc2)c(=O)n3CC(=O)NCCOC)C1` is 15.2% (inactive); for `CC1(C)Nc2ccc(O)cc2-c2c1ssc2=S` it is 59.8% (active); for `NC(N)=NS(=O)(=O)c1ccc(NC(=S)NC(=O)/C=C/c2ccco2)cc1` it is 34.2% (inactive).
Turning to `COc1ccc(/C=C/c2cc(C(=O)O)c3ccccc3n2)cc1`, the inhibition is 21.4% (inactive).
Take `O=C(Nc1ccccc1)Oc1ccc[nH]c1=O`: the inhibition was 10.3% (inactive).
For the compound `COCC(C)N1C(=O)Cc2c1nc(N)c1c(N)nc(N3CCN(c4ccccc4F)CC3)c(C#N)c21` (configuration not stated), the inhibition was 37.8% (inactive).
The same measure for `O=[N+]([O-])c1c(NCc2ccccc2)cc(N2CCc3ccccc3C2)c2nonc12`: 38.5% (inactive); for `C/C(=C\C(=O)c1ccccc1)Nc1ccc(O)cc1`: 18.7% (inactive); for `CSc1ccc(-c2cc(=O)c3ccccc3o2)cc1`: -11% (inactive).
The same measure for `O=C(NNc1cc(N2CCOCC2)nc(N2CCOCC2)n1)c1ccc(Cl)c(Cl)c1`: 66.9% (active).
Take `COc1ccc(/C=C2/C(=O)N(c3ccccc3)N=C2C)cc1OC`: the inhibition was 38.1% (inactive).
In the case of `COc1ccc(CCn2c(N)c(C(=O)NCc3ccco3)c3nc4ccccc4nc32)cc1OC`, the inhibition was 9.7% (inactive).
The figure for `O=C(NCCc1ccccc1)c1ccc2nc(-c3ccco3)c(-c3ccco3)nc2c1` is 70.9% (active).
`NC1=NC(c2ccc(Cl)cc2)N(c2ccc(S(N)(=O)=O)cc2)C(N)=N1` (configuration not stated): the inhibition was 25.2% (inactive).
The same measure for `CCN(CC)C(=O)C1CCCN(C(=O)Nc2ccc3nsnc3c2)C1` (configuration not stated): -9% (inactive); for `O=C(CNc1cccc2ccccc12)N/N=C/c1ccc(OC(=O)/C=C/c2ccco2)cc1`: 3.4% (inactive).
In the case of `CCOC(=O)N1CCN(C2=C(NS(=O)(=O)c3ccc(NC(C)=O)cc3)C(=O)c3ccccc3C2=O)CC1`, the inhibition is 53.7% (active).
The figure for `O=C1c2nc3cc(-c4ccco4)[nH]n3c(=O)c2CN1C1CCCCC1` is 6.6% (inactive).
The figure for `CCN(c1ccccc1)c1cc2ccccc2c(=O)[nH]1` is 35.3% (inactive).
For `NN1C(=O)/C(=C\c2ccco2)SC1=S`, the inhibition is 56% (active).
The same measure for `CCC(=O)OCCNc1cc(Sc2nc3ccccc3s2)c2nonc2c1[N+](=O)[O-]`: 46.1% (active); for `C[C@@H]1CN=C2N(CCNC(=O)CCC3CCCCC3)[C@H](Cc3ccc(O)cc3)CN21`: 6% (inactive); for `COc1ccc(-c2csc(NC(=S)NC(=O)/C=C/c3ccco3)n2)cc1OC`: 74.2% (active).
The same measure for `COc1ccc2nc(/C(C#N)=C\c3ccc(C(=O)O)cc3)[nH]c2c1`: 21.7% (inactive); for `COc1ccc(Br)cc1CNc1ccc(O)cc1`: 63.1% (active); for `O=C(Cc1ccccc1)Nc1nnc(-c2ccco2)s1`: 11.3% (inactive).
The figure for `N#CC(C(=O)NC1CC1)c1nc2ccccc2nc1N1CCCC1` (configuration not stated) is 29% (inactive); for `O=C1N=c2ccccc2=C1c1sc(Nc2ccc(O)cc2)nc1O` it is 93.5% (active); for `Cc1c(O)ccc2c(CC(=O)N[C@@H](Cc3ccc(O)cc3)C(=O)O)cc(=O)oc12` it is 16.9% (inactive).
With `Cc1cccn2c(=O)c3cc(C(=O)NC4CCCCCC4)sc3nc12`, the inhibition was 33.8% (inactive).
As to `COc1ccc2oc(=O)c(C(=O)NCc3ccco3)cc2c1`, the inhibition is -14.1% (inactive).
On to `O=c1nc2s/c(=C\c3ccco3)c(=O)n2nc1Cc1ccccc1`, for which the inhibition was 26.6% (inactive).
The same measure for `COCCn1c(N)c(C(=O)NCc2cccs2)c2nc3ccccc3nc21`: -23.2% (inactive).

One may read the inhibition as the change of the read-out against control, counted positive when it falls.
